Compounds with a hit are over-represented: about 4.8% of the library has one in this group of screens.
DAX1 inh-1 – DAX1 (NR0B1) inhibitors on StAR promoter, primary screen, cell-based, luminescence, SF-1 (NR5A1), full-length DAX-1 | HEK293T StAR-luciferase reporter, SF-1/DAX-1 repression relief | inhibition, % at 6.8 µM | 370,000 tested, 1.1% active | AID 652010, 2013;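 active = inhibition above the mean over all tested compounds plus 3 SD, cut at about 3.6% in these data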;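 also: higher inhibition means more luminescence from relief of DAX-1 repression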
hgDAF-12 ag – H. glycines DAF-12 receptor agonists, primary screen, cell-based, luminescence, HEK293, GAL4 fusion, UAS-luciferase; Nuclear hormone receptor DAF-12 (Heterodera glycines), GAL4 fusion; HEK293 GAL4-hgDAF12 UAS-luciferase reporter, agonist luminescence; normalized to butyrate control; activation, % at 6.8 µM; 370,000 tested, 1.8% active; AID 687014, 2013;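 active = activation above a cutoff set at the mean of all screened compounds plus 3 SD, cut at about 10% in these data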
ssDAF12 agonist – S. stercoralis DAF-12 nuclear receptor activators, primary screen, cell-based, luminescence, HEK293, GRIP1 co-expression, lit1-tk-luc; 370,000 tested, 1% active; activation, % at 6.8 µM; Nuclear hormone receptor DAF-12 (Strongyloides stercoralis); HEK293 ssDAF-12/GRIP1 lit1-tk-luc reporter; % of 3 µM dafachronic acid response;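 active = activation above the mean over all tested compounds plus 3 SD, cut at about 0.9% in these data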
DAX1 inh-2 – DAX1 (NR0B1) inhibitors, primary screen, cell-based, HEK293, Gal4-DAX1, luciferase luminescence; HEK293 Gal4-DAX1 luciferase reporter; 340,000 tested, 0.99% active; Nuclear receptor subfamily 0 group B member 1 (Homo sapiens), P51843; AID 504766, 2011; inhibition, % at 6.75 µM;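 active = inhibition above the mean over all tested compounds plus 3 SD, cut at about 4.2% in these data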;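 also: inhibition shows as a rise in luminescence from relieved DAX1 repression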
hcDAF12 agonist – H. contortus DAF-12 nuclear receptor activators, primary screen, cell-based, luminescence, HEK293, lit1-tk-luc reporter. HEK293 hcDAF-12 lit1-tk-luc reporter; 0% DMSO, 100% Δ7-dafachronic acid. activation, % at 6.8 µM. 370,000 tested, 1.4% active. AID 652067, 2013;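 active = activation above the mean of all tested compounds plus 3 SD, cut at about 5.5% in these data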
SMARCA2 act – SMARCA2 (BRM) function activators, primary screen, cell-based, luminescence, high throughput | activation, % at 9.1 µM | MG213 cells, MMTV-luciferase reporter, dexamethasone, overnight | 370,000 tested, 1% active; in the data active = activation above about 7.8%
DAX1 inh confirm – DAX1 (NR0B1) inhibitors relieving SF-1 repression, confirmation, cell-based, luminescence, HEK293T, full-length DAX-1, SF-1 activated StAR promoter; shares compounds with DAX1 inh-1; HEK293T StAR-promoter luciferase reporter, SF-1/DAX-1 repression; inhibition, % at 6.8 µM; 2,400 tested, 87% active; AID 652134, 2013;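 active = inhibition above the average of every tested compound plus 3 SD, cut at about 3.8% in these data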
Target sequence (P51843 whole entry, looked up): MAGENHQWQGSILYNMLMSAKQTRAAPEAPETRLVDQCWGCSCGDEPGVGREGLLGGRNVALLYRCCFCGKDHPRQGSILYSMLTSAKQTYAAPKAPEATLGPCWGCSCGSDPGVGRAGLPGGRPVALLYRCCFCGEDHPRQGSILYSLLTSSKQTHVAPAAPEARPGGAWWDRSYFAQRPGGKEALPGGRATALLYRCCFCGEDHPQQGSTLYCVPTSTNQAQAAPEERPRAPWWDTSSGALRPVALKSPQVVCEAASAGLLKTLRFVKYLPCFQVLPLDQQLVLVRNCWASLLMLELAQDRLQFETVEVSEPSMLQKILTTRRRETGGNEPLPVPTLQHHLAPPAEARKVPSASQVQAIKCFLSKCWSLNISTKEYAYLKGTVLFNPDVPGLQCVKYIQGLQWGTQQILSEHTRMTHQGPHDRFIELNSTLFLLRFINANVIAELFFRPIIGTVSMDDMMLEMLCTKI
SF1 mutant ctr – StAR reporter signal changes without DAX1, counter-screen for DAX1 inhibitor project, cell-based, luminescence, AF-2 mutant SF-1, transactivation | inhibition, % at 6.8 µM | HEK293 StAR-luciferase, SF-1 AF2 mutant | 2,400 tested, 78% active | shares compounds with DAX1 inh-1;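 active = inhibition above the mean of all tested compounds plus 3 SD, cut at about 3% in these data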
SMARCA2 conf – SMARCA2 (BRM) function activators, confirmation, cell-based, luminescence, triplicate | shares compounds with SMARCA2 act | MG213 cells, MMTV-luciferase with dexamethasone, overnight; MG213 cells expressing E1A, Rb sequestered; DMSO wells 0%, reference activator 100% | activation, % at 9.1 µM | 3,500 tested, 30% active;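 active = activation above its plate's cutoff, the mean activation of tested wells plus 3 SD, cut at about 7.9% in these data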
GAL4-VP16 Luc – GAL4-VP16 luciferase reporter activation, counter-screen for SMARCA2 (BRM) activator project, cell-based, pG5luc, luminescence, high throughput. activation, % at 9.1 µM. HEK293 GAL4-VP16 pG5luc reporter; scaled: DMSO wells 0%, SAHA wells 100%. 3,500 tested, 41% active. shares compounds with SMARCA2 act;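 active = activation above the solvent-only control well mean plus 3 SD, averaged across control plates, cut at about 5.2% in these data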
LXRb hcDAF ctr – LXR agonists, Gal4 luciferase reporter, confirmation, counter-screen for hcDAF-12 agonist project, cell-based, luminescence, HEK293, H. contortus campaign; activation, % at 6.8 µM; 3,400 tested, under 10 active; shares compounds with hcDAF12 agonist; HEK293 Gal4-LXR tk-luc reporter, 24 h; normalized: DMSO 0%, positive control 100%;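 active = mean percent activation of the reporter above a cutoff set as the average over tested compounds plus their standard deviation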
hcDAF12 ag – H. contortus DAF-12 receptor agonists, confirmation, cell-based, luminescence, HEK293, lit1-tk-luc, triplicate. shares compounds with hcDAF12 agonist. HEK293 hcDAF-12 lit1-tk-luc reporter; % of Δ7-dafachronic acid response. activation, % at 6.8 µM. 3,400 tested, 61% active. AID 743032, 2013;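 active = mean activation across triplicate tests above the threshold derived from the earlier primary screen, cut at about 5.5% in these data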
hgDAF12 conf – H. glycines DAF-12 receptor agonists, confirmation, cell-based, luminescence, HEK293, GAL4-LBD fusion. 3,300 tested, 80% active. HEK293 GAL4-hgDAF12 luciferase reporter, agonist mode; percent of butyrate response. activation, % at 6.8 µM. shares compounds with hgDAF-12 ag;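 active = mean activation over triplicate wells above the hit cutoff derived from the earlier primary screen, cut at about 11% in these data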
LXRb DAF12 ctr – LXR agonists, Gal4 luciferase reporter, confirmation, counter-screen for hgDAF-12 agonist project, cell-based, luminescence, HEK293, H. glycines campaign. shares compounds with hgDAF-12 ag. 24 h. activation, % at 6.8 µM. 3,300 tested, under 10 active. AID 743051, 2013;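 active = mean activation of the triplicate above a set limit carried over from the primary screen, none filed active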
Of the large screens only hits and unclear results are named; the others gave an inactive call (follow-up assays come after a bar, where shown).

CCc1ccc2cc3c(cc2n1)C(=O)c1ccccc1-3	DAX1 inh-1 9.5, hgDAF-12 ag 20.5, ssDAF12 agonist 3.6, hcDAF12 agonist 17.2, SMARCA2 act 8.6 (no result: DAX1 inh-2) | DAX1 inh confirm 10.7 | SF1 mutant ctr 6.4 | SMARCA2 conf 12.1 | GAL4-VP16 Luc 13.3 | LXRb hcDAF ctr inactive | hcDAF12 ag 16.1 | hgDAF12 conf 22.6 | LXRb DAF12 ctr inactive
COc1ccc(COCCN2CCN(S(=O)(=O)c3ccc(C)cc3)CCC2=O)cc1	none (no result: DAX1 inh-2)
CN1CCN(C(=O)CCN2C(=O)S/C(=C/c3ccc(Cl)cc3)C2=O)CC1	none
Oc1ccc(/C=N/Nc2ccc(C(F)(F)F)cn2)c(O)c1	none
Cc1nc(NC(=O)c2csc3ccccc23)sc1C	DAX1 inh-1 5.1, hgDAF-12 ag 23.7, ssDAF12 agonist 1.5, hcDAF12 agonist 13.2 | DAX1 inh confirm 11.5 | SF1 mutant ctr 5.0 | LXRb hcDAF ctr inactive | hcDAF12 ag 9.7 | hgDAF12 conf 20.3 | LXRb DAF12 ctr inactive
O=C(NC(=S)Nc1ncccn1)c1ccc(Cl)cc1Cl	DAX1 inh-1 6.7, hgDAF-12 ag 16, DAX1 inh-2 5.1 | DAX1 inh confirm 14 | SF1 mutant ctr 9.8 | hgDAF12 conf 14 | LXRb DAF12 ctr inactive
